Where “and” joins values, the source holds several entries; their conditions need not be identical. Equal values may be shown once. Records with an inconclusive call do not appear. Some structures have more than one record in an assay (separate samples or runs), and their calls can disagree. Calls of active or inactive are those of the source. Rule for the calls: active = hit-call score of the fitted dose curve at least 0.9, where 1 is the maximum; inconclusive = response in the unintended direction; inactive = score below 0.9.
Experiments:
[1] = target: rat Peripheral-type Benzodiazepine Receptor (PBR), Tspo (gene 24230) (UniProt P16257); assay: NVS_MP_rPBR: NovaScreen (NVS) Membrane Protein Assay for rat Peripheral-type Benzodiazepine Receptor (PBR) (AID 2283335)
Summary of the method: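 Single-concentration duplicate screening at 25 uM preceded concentration-series retesting of actives. Binding of a specific radioligand to rat kidney membrane PBR was read by filtration radiodetection after 1 h, with plate-wise positive and negative controls.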

[2] = target: bovine Estrogen Receptor (ER), ESR1 (gene 407238) (UniProt P49884); assay: NVS_NR_bER: NovaScreen (NVS) Nuclear Receptor Binding Assay for bovine Estrogen Receptor (ER) (AID 2283345);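 note: actives lower the bound radioligand count which means they displace the ER ligand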
Summary of the method: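 Cell-free radioligand binding with bovine uterine membrane extracts, read 18 hours after dosing by scintillation counting. Loss of signal versus DMSO baseline indicates displacement. Primary screen run in duplicate at 25 uM, actives followed in concentration series.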

[3] = NVS_IC_rCaBTZCHL: NovaScreen (NVS) Ion Channel Assay for Calcium Channel, Type L, Benzothiazepine Site (CaBTZCHL) (AID 2283337)
Summary of the method: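 Benzothiazepine-site binding was assessed in a tissue-derived, cell-free rat cortical membrane system. After 1.5 h exposure, radioactivity retained on filters was quantified by scintillation; positive and negative controls accompanied every plate.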

[4] = target: bovine Gamma-Aminobutyric Acid Type A Receptor Agonist (GABAR Agonist), GABRA1 (gene 780973) (UniProt P08219); assay: NVS_LGIC_bGABAR_Agonist: NovaScreen (NVS) Ligand-Gated Ion Channel Assay for bovine Gamma-Aminobutyric Acid Type A Receptor Agonist (GABAR Agonist) (AID 2283338)
Summary of the method: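 Radioligand binding to bovine cerebellar membranes in agonist format, read by filter-based scintillation counting after 1 h. Primary screen in duplicate at 25 uM, with actives followed in concentration series. Gain of signal versus DMSO.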

[5] = target: Voltage-gated inwardly rectifying potassium channel KCNH2 (Homo sapiens) (UniProt Q12809); assay: NVS_IC_hKhERGCh: NovaScreen (NVS) Ion Channel Assay for human Potassium Channel ERG (KhERGCh) (AID 2283333)
Summary of the method: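 Membranes from CHO cells expressing human ERG; displacement of radioligand measured by filtration and scintillation after 0.75 h. Single-concentration duplicate screen at 25 uM, then concentration-response for actives; DMSO baseline.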

[6] = target: human Androgen Receptor (AR), AR (gene 367) (UniProt P10275); assay: NVS_NR_hAR: NovaScreen (NVS) Nuclear Receptor Binding Assay for human Androgen Receptor (AR) (AID 2283332)
Summary of the method: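 Radioligand competitive binding, scintillation read-out, in cell-free extract from LnCAP, measured 20 h after dosing. Screened first in duplicate at 25 uM, then concentration series for actives; activity fitted against DMSO.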

[7] = target: chimpanzee Androgen Receptor (AR), AR (gene 747460) (UniProt O97775); assay: NVS_NR_cAR: NovaScreen (NVS) Nuclear Receptor Binding Assay for chimpanzee Androgen Receptor (AR) (AID 2283346);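 note: radioligand displacement from AR measured by scintillation counting in a cell-free assay; a loss of bound radioligand signal versus DMSO counts as binding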
Summary of the method: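 Cell-free competition binding with insect-cell (Sf9/Sf21) extracted chimpanzee AR; scintillation signal from lysate at 72 h. Screened in duplicate at 25 uM, then concentration-response for actives; fitting relative to DMSO.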

[8] = target: rat Glycine Receptor, Strychnine-sensitive (GlyRStrySens), Glra1 (gene 25674) (UniProt P07727); assay: NVS_LGIC_rGlyRStrySens: NovaScreen (NVS) Ligand-Gated Ion Channel Assay for rat Glycine Receptor, Strychnine-sensitive (GlyRStrySens) (AID 2283341)
Summary of the method: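 Radioligand displacement on rat spinal cord membranes, 1 hr, filter scintillation read-out. Single-concentration duplicate screen at 25 uM; chemicals meeting threshold (e.g., 30% inhibition) rerun in concentration-response up to 50 uM. Loss of binding fitted versus DMSO.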

bovine Estrogen Receptor (ER), ESR1 (gene 407238), sequence (P49884 whole entry, looked up): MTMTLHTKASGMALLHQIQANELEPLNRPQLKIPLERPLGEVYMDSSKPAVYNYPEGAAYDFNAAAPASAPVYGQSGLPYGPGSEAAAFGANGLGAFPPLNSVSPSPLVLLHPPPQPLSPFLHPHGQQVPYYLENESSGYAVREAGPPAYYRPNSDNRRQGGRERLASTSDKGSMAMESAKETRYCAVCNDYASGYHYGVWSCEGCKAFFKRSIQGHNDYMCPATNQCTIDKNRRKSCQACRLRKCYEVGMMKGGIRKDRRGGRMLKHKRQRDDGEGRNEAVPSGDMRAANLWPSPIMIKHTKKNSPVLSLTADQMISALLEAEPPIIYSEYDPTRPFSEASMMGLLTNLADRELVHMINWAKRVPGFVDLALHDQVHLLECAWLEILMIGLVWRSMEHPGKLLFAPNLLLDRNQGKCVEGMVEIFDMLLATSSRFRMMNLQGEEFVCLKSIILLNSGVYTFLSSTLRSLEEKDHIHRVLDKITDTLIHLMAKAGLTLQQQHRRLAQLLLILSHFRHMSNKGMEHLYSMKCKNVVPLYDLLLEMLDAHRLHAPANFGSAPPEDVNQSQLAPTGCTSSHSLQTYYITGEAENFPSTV
rat Peripheral-type Benzodiazepine Receptor (PBR), Tspo (gene 24230), sequence (P16257 whole entry, looked up): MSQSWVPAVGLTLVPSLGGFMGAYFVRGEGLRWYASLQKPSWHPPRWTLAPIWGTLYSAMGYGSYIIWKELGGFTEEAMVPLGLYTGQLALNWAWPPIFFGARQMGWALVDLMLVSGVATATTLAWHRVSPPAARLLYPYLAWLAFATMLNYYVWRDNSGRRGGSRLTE
bovine Gamma-Aminobutyric Acid Type A Receptor Agonist (GABAR Agonist), GABRA1 (gene 780973), sequence (P08219 whole entry, looked up): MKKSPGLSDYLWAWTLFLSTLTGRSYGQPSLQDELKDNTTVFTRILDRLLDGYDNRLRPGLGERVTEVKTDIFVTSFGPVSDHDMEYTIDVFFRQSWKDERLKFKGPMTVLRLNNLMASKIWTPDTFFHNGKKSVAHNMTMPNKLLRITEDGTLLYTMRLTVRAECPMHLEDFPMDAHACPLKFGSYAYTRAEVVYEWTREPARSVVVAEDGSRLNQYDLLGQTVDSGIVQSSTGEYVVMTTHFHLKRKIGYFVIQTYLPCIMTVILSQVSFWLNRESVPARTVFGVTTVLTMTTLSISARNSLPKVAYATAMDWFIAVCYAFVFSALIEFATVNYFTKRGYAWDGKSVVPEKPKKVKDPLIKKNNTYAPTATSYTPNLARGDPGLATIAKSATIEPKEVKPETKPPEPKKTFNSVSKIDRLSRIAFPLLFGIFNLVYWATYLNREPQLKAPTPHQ
Voltage-gated inwardly rectifying potassium channel KCNH2 (Homo sapiens), sequence (Q12809 whole entry, looked up): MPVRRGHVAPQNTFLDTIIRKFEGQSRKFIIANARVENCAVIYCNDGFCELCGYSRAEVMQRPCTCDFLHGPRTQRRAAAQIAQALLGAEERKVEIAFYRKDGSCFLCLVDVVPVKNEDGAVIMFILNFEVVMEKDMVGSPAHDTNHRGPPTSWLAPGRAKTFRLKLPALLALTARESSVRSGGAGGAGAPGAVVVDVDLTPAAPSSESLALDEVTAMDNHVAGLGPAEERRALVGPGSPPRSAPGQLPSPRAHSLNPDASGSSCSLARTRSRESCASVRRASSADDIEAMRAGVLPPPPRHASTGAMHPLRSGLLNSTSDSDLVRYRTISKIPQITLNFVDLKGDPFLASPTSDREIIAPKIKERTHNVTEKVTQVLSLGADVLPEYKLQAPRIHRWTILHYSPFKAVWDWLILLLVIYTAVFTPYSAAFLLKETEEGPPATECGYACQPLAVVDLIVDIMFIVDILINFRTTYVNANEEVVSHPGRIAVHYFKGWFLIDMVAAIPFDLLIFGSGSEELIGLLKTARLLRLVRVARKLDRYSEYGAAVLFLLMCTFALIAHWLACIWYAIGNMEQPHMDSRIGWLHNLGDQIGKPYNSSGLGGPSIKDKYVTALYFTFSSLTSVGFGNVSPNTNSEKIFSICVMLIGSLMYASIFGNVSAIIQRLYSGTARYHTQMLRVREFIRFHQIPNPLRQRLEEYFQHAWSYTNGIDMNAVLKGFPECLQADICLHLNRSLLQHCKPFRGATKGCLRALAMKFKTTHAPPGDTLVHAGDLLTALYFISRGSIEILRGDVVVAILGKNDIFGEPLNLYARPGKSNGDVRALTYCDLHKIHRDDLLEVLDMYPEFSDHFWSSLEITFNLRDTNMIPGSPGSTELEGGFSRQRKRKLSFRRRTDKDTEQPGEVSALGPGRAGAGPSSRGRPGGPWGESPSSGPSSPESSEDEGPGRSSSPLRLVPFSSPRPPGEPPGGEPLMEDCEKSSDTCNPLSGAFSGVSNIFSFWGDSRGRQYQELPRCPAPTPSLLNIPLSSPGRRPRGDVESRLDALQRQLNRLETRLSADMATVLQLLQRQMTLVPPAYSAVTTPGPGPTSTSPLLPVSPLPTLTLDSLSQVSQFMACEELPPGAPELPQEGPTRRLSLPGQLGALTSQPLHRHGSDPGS
human Androgen Receptor (AR), AR (gene 367), sequence (P10275 whole entry, looked up): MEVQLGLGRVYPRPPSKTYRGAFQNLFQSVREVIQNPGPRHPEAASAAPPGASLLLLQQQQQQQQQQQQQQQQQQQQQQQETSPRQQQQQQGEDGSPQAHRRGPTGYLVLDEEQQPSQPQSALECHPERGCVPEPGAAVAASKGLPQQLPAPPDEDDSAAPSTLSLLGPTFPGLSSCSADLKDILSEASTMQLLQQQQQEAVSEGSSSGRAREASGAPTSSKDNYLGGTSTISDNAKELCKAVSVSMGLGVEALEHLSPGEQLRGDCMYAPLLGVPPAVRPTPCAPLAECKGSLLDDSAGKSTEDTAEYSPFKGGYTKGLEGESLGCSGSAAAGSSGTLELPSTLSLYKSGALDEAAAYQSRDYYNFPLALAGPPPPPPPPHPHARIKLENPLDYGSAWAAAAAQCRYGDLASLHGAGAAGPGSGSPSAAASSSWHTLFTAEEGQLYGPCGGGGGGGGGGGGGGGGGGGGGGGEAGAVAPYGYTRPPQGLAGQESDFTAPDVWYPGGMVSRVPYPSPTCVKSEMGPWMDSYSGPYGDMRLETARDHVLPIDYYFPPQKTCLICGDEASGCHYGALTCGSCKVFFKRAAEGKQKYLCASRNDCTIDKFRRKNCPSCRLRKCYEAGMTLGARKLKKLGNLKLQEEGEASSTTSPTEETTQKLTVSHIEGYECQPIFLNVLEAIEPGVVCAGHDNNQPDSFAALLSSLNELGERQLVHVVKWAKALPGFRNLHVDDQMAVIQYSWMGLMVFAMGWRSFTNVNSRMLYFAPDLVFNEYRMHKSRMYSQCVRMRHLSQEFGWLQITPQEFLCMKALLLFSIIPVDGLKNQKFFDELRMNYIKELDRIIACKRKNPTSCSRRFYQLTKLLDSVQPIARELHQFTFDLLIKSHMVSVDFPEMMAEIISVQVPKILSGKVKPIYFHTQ
chimpanzee Androgen Receptor (AR), AR (gene 747460), sequence (O97775 whole entry, looked up): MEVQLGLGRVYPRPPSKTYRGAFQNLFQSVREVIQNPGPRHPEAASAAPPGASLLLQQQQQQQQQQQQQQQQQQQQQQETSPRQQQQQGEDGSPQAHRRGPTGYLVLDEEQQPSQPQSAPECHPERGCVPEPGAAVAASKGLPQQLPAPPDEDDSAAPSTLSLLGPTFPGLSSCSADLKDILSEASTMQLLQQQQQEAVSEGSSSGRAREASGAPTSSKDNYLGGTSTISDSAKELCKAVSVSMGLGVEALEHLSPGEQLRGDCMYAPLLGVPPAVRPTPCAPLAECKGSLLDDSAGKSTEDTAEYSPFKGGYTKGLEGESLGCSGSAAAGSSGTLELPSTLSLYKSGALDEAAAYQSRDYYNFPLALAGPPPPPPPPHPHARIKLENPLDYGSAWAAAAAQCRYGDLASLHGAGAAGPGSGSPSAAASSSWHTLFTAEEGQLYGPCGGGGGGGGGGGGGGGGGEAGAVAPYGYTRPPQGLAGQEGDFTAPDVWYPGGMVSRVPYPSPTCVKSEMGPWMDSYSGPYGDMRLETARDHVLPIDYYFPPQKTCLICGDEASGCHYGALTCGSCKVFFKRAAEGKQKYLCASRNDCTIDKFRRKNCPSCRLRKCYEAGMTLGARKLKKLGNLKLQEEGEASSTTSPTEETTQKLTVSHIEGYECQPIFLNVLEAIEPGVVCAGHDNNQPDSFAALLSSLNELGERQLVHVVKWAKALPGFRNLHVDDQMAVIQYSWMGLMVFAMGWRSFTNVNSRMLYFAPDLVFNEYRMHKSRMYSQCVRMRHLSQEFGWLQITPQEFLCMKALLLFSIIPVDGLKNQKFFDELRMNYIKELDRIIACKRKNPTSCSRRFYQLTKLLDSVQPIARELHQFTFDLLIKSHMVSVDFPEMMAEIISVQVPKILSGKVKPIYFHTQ
rat Glycine Receptor, Strychnine-sensitive (GlyRStrySens), Glra1 (gene 25674), sequence (P07727 whole entry, looked up): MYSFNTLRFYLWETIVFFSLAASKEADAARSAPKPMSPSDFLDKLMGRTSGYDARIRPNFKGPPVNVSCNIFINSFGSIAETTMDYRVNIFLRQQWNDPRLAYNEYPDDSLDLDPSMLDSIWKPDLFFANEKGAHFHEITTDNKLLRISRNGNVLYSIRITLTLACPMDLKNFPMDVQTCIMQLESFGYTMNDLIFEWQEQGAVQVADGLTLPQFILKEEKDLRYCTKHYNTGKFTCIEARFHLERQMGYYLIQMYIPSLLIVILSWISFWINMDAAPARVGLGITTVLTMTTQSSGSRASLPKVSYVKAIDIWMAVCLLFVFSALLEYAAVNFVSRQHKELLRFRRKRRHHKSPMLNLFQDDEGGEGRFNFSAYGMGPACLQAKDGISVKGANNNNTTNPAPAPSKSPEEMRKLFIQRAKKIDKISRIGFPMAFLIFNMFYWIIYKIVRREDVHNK

Structure (SMILES): CO/N=C(/C(=O)OC)c1ccccc1COc1ccccc1C
- AC50 [1]: 0.947 µM (active)
- outcome [2]: inactive

Structure (SMILES): CCOP(=S)(NC(C)C)Oc1ccccc1C(=O)OC(C)C (configuration not stated)
- outcome [1]: inactive

Structure (SMILES): Cc1cc(C)c(C(=O)P(=O)(c2ccccc2)c2ccccc2)c(C)c1
- outcome [1]: inactive

Structure (SMILES): CCCCC(CC)COP(=O)(Oc1ccccc1)Oc1ccccc1 (configuration not stated)
- AC50 [1]: 2.93 µM (active)
- outcome [1]: inactive
- outcome [3]: inactive

Structure (SMILES): CCCCN(CCCC)N=O
- outcome [4]: inactive

Structure (SMILES): c1ccc2c(c1)Nc1ccccc1S2
- outcome [1]: inactive
- outcome [4]: inactive
- outcome [2]: inactive

Structure (SMILES): Nc1ccc([N+](=O)[O-])cc1Cl
- outcome [1]: inactive

Structure (SMILES): ClC(Cl)(Cl)c1ccccc1
- outcome [5]: inactive
- outcome [2]: inactive

Structure (SMILES): O=S(=O)(c1ccc(O)cc1)c1ccc(O)cc1
- AC50 [1]: 4.76 µM (active)
- AC50 [2]: 15.1 µM (active)

Structure (SMILES): CCCCOCCOP(=O)(OCCOCCCC)OCCOCCCC
- AC50 [1]: 7.47 µM (active) and 7.45 µM (active)
- outcome [3]: inactive

Structure (SMILES): Nc1cc2c3c(c1)C(c1ccccc1)=N[C@@H](NC(=O)c1cccnc1)C(=O)N3CC2
- outcome [4]: inactive

Structure (SMILES): C=CC(=O)OCC(CC)(COC(=O)C=C)COC(=O)C=C
- AC50 [1]: 25 µM (active)
- AC50 [2]: 42.2 µM (active)

Structure (SMILES): O=P(Oc1ccccc1)(Oc1ccccc1)Oc1ccccc1
- AC50 [1]: 1.96 µM (active)
- outcome [4]: inactive

Structure (SMILES): N#Cc1c(-c2ccc(Cl)cc2)[nH]c(C(F)(F)F)c1Br
- AC50 [1]: 0.377 µM (active)

Structure (SMILES): N#Cc1cc([N+](=O)[O-])ccc1N
- AC50 [1]: 25 µM (active)

Structure (SMILES): O=P(OCC(Br)CBr)(OCC(Br)CBr)OCC(Br)CBr (configuration not stated)
- AC50 [6]: 6.63 µM (active)
- AC50 [1]: 0.169 µM (active)
- outcome [1]: inactive
- AC50 [7]: 21.8 µM (active)

Structure (SMILES): CCCCCCCc1ccc(O)cc1
- outcome [6]: inactive
- AC50 [5]: 0.766 µM (active)
- AC50 [2]: 0.106 µM (active)
- outcome [2]: inactive
- outcome [7]: inactive

Structure (SMILES): CCOP(=S)(OCC)SCn1nnc2ccccc2c1=O
- AC50 [1]: 9.51 µM (active)

Structure (SMILES): Nc1ccc2ccccc2c1
- AC50 [1]: 7.21 µM (active)

Structure (SMILES): Cc1ccc2c(c1N)C(=O)c1ccccc1C2=O
- AC50 [1]: 1.4 µM (active)
- outcome [3]: inactive
- outcome [2]: inactive

Structure (SMILES): CC(C)Nc1ccc(Nc2ccccc2)cc1
- outcome [3]: inactive

Structure (SMILES): O=C(O)C(Cl)Cl
- outcome [4]: inactive

Structure (SMILES): c1ccc(OP(Oc2ccccc2)Oc2ccccc2)cc1
- outcome [8]: inactive

Source: PubChem BioAssay (EPA / NIEHS)
